# Screening data as filed in PubChem.
# FEN1 inhibitor: human FEN1 inhibition; P39748; Recombinant FEN1 flap cleavage, fluorescence, 15 min; Potency, µM (highest dose often 114 µM), actives largely listed as inhibitors; 390,000 compounds, 0.35% hits; also: nearly all actives have a fitted effect of over 65% in size
# Target sequence (P39748 whole entry, looked up): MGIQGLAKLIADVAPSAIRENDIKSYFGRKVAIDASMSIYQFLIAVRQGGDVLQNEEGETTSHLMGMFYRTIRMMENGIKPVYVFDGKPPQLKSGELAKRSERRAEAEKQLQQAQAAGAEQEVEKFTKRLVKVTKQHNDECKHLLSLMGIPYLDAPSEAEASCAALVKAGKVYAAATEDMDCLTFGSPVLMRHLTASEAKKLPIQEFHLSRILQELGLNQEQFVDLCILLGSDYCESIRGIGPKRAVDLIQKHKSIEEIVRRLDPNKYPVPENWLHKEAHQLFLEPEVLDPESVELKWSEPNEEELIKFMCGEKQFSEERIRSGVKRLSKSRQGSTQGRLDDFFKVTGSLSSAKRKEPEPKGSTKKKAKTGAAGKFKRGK
#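 Enzyme 10 nM, 15 min RT preincubation with compound; start with substrate 50 nM final; reads at 0 and 15 min; qHTS titration, four-parameter Hill fit.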
# PI5P4K alpha inh: PI5P4K alpha (human) kinase inhibition; P48426; PI5P4Kalpha enzyme, ADP-Glo luminescence, 60 min; stronger effect = lower value; max response, %; 330,000 compounds, 1.2% hits; active = max response of -50% or lower; inconclusive = between -30% and -50%; inactive = -30% or higher; also: value at the top dose of about 77 µM
#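 PI5P4Kalpha ADP-Glo assay; 5 microM ATP final; 60 min RT reaction; HEPES pH 7.4/EGTA/CHAPS, 5% DMSO; controls lacking substrate or enzyme; luminescent end-point.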
# TCR activator: T cell receptor activation; 330,000 tested, under 10 active; AID 504894; primary human leukocytes, anti-CD3, IL-2 HTRF, 48 h; Potency, µM (titrated, usually from 9.22 µM), most hits filed as activators
#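 48 hr co-incubation of compounds, a-CD3 beads and primary human leukocytes; IL-2 quantified homogeneously by HTRF with anti-IL-2 K and d2 conjugates.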
# PLK1 PBD inh: blocks phosphopeptide binding to human PLK1 polo-box domain | Plk1 PBD binding of FITC phosphopeptide, fluorescence polarization | Potency, µM, usual class: inhibitors | 360,000 compounds, 2.8% hits | AID 720504; also: series mostly up to about 57 µM; nearly all actives have a fitted effect of over 65% in size
# VDR inh: blocks the human vitamin D receptor. P11473. VDR-SRC2-3 peptide fluorescence polarization, 2 h. Potency, µM, usual class: inhibitors. 400,000 compounds, 0.93% hits. AID 504847
#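 The screen uses fluorescence polarization to detect compounds that interfere with recruitment of the SRC2-3 coactivator peptide to VDR; plates are read after 2 h at room temperature.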
# WRN helicase inh: WRN helicase (human) inhibition | Q14191 | WRN helicase unwinding, fluorescent forked duplex, kinetic | Potency, µM (highest dose often 114 µM), most hits filed as inhibitors | 360,000 compounds, 0.46% hits; also: nearly all actives have a fitted effect of over 55% in size
#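 WRN at 20 nM final preincubated with compound 15 min at room temperature; reaction started with 100 nM fluorophore/quencher forked duplex oligonucleotide and 2 mM ATP final. Unwinding followed kinetically by red fluorescence (ex 525, em 598 nm).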
# Hits are given with their value; – = inactive; ? = inconclusive; · = not tested or not shown. Hits are enriched below; roughly 3.7% of the tested compounds scored in any of these assays. Unless noted, calls follow the shape of the dose curve; as a rule, active = well fitted curve in the direction sought with a large enough effect; inconclusive = small, poorly fitted or top-dose-only effect, or another doubt; inactive = no such curve, though single readings can be large; an effect the other way counts as inactive or inconclusive.
SMILES,FEN1 inhibitor,PI5P4K alpha inh,TCR activator,PLK1 PBD inh,VDR inh,WRN helicase inh
CCOc1ccc(C[C@H]2NC(=O)CCSSC[C@@H](C(=O)N3CCC[C@H]3C(=O)N[C@@H](CCCN)C(=O)NCC(N)=O)NC(=O)[C@H](CC(N)=O)NC(=O)[C@H]([C@@H](C)O)NC(=O)[C@H]([C@@H](C)CC)NC2=O)cc1,·,·,·,·,–,·
CSc1cccc(NC(=O)C2CCN(S(=O)(=O)c3ccc4[nH]c(=O)ccc4c3)CC2)c1,–,·,·,·,–,·
CN(C)CCN1C(=O)c2cccc3cc([N+](=O)[O-])cc(c23)C1=O,20µM,–,–,–,–,–
COc1cc(C(=O)Nc2nonc2-c2ccc(Cl)cc2)cc(OC)c1OC,–,·,·,·,–,·
CCC(=O)Nc1ccc(C(=O)CSc2nnc(-c3ccccc3F)n2C2CC2)cc1,–,-51,–,–,–,–
COc1ccc(-n2nc(C(=O)N3CCN(c4cccc(C)c4)C(C)C3)c3c4ccccc4n(C)c3c2=O)cc1Cl (centres undefined),–,·,·,·,–,·
CN(C)Cc1ccccc1-c1cc(N(C)Cc2ccco2)ncn1,·,·,·,·,–,·
CC1CCc2c(sc(N)c2C(N)=O)C1 (centres undefined),–,·,–,26.7µM,?,–
S=c1[nH]nc(Nc2ccccc2Cl)s1,–,-78,–,19µM,–,–
COc1ccc(NC(=O)CCN2CCCC(C)C2)cc1 (centres undefined),–,–,–,–,–,–
CCN(CCCNC(=O)CCc1nc(-c2ccc(C)cc2)no1)c1cccc(C)c1,–,–,–,24µM,–,–
O=C(c1ccc2c(c1)CCN2S(=O)(=O)c1ccc(Cl)cc1)N1CCN(c2ccc(F)cc2)CC1,–,·,·,·,–,·
O=C(O)c1ccc(N=c2oc3cc(O)ccc3cc2C(=O)NCc2ccccc2)cc1,?,-78,–,?,–,–
Cc1cccc(NC(=O)CSc2nnc3[nH]c(=O)cc(-c4ccccc4)n23)c1C,–,·,·,·,–,·
Cc1cccc(N2C(=O)CS(=O)(=O)C23C(=O)N(C)c2ccccc23)c1 (centres undefined),–,·,·,·,–,·
Nc1cccc[n+]1C(c1ccnc2ccccc12)[n+]1ccccc1N,–,·,·,·,·,·
COC(=O)c1ccc(CSc2nc3c(cnn3-c3ccc(C)c(C)c3)c(=O)[nH]2)o1,–,–,–,27µM,–,–
Nc1nnc2c(n1)[nH]c1ccccc12,–,·,·,·,–,·
Cc1ccc(C2C(C(=O)c3cc4ccccc4o3)=C(O)C(=O)N2c2cc(C)on2)cc1 (centres undefined),–,-52,–,19µM,79µM,–
CCCNC(=O)c1noc2c1CCc1cc(OC)ccc1-2,–,–,–,26.7µM,–,–
CCCCN1C(=O)CN(C2CCCCCC2)C(=O)C1c1ccc(OCCC)c(OC)c1 (centres undefined),–,·,·,·,–,·
O=C1NC(=O)/C(=C/c2ccccc2Oc2ccc(Cl)cc2)S1,–,–,–,?,–,–
Oc1c(Br)cc(C2N=C(c3ccccc3)NO2)cc1Br (centres undefined),–,-56,–,12µM,–,–
CC(C)(C)NC(=O)COC(=O)c1cncc(Br)c1,–,–,–,30µM,–,–
O=C(Nc1cc(Cl)ccc1Cl)N1CCCC1,–,–,–,8.44µM,?,–
SMILES,FEN1 inhibitor,PI5P4K alpha inh,TCR activator,PLK1 PBD inh,VDR inh,WRN helicase inh
O=C(O)c1cccc(N/N=C/c2ccc(OC(F)(F)F)cc2)c1,–,–,–,–,–,–
COC(=O)c1ccc(NC(=O)c2ccccc2N(C)S(=O)(=O)c2ccccc2)cc1,–,–,–,23.8µM,–,–
COCCSc1nc2c(c(=O)[nH]c(=O)n2C)n1CCCc1ccccc1,–,–,–,21.2µM,?,–
COc1cc(NS(=O)(=O)c2ccc(Nc3nc(-c4ccccn4)cs3)cc2)nc(OC)n1,–,–,–,–,–,?
O=C1/C(=C\c2cccc([N+](=O)[O-])c2O)SC(=S)N1Cc1ccccc1,?,-90,–,17µM,?,?
C[N+]1(CCC(=O)c2ccccc2)CCCCC1,–,–,–,12µM,–,–
